Consider 13 molecules from PubChem BioAssay.

As usually defined, the inhibition is the relative decrease from the control value, in per cent. What is called AC50 is the concentration giving half of the maximal activity seen.

A short description of test [1]: chitosan synthesis blockers in C. neoformans – flow cytometry, Cibacron Brilliant Red staining (AID 1347148; call rule not given here;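 further: compound exposure lasted three days at 37 degrees C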). As to conditions: Cryptococcus neoformans chitosan, stronger effect = lower value; at 10 µM unless noted.
The nature of test [2]: human hepatoma cell viability loss – ATP luminescence, cytotoxicity control for P. falciparum antimalarial project, primary screen (AID 2303;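 active means inhibition above 50%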;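 further: 0% = DMSO wells and 100% = digitonin-killed cells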). Conditions: HepG2 viability, 24-48 h, at 10 µM, stronger effect = higher value.
Test [3] concerns the target L-lactate dehydrogenase (Plasmodium falciparum (isolate CDC / Honduras)) (UniProt Q27743). Put plainly: PfLDH activity inhibition – cell lysate, 3D7 strain, counter-screen for P. falciparum growth inhibition project (AID 2304; call rule not given here;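 further: 0% = vehicle and 100% = reference inhibitor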). As to conditions: P. falciparum 3D7 crude extract, LDH APAD/NBT absorbance; at 2 µM; stronger effect = higher value.
Test [4] in a line: inhibition of 3D7 malaria parasite growth – strain 3D7 (AID 2306; call rule not given here;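 further: 0% = DMSO wells and 100% = chloroquine plus artemisinin control wells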). Conditions: P. falciparum 3D7 erythrocytic growth, LDH absorbance, 72 h; at 2 µM; stronger effect = higher value.
Test [5] concerns the target Calcium-dependent protein kinase 1 (Plasmodium falciparum (isolate 3D7)) (UniProt P62344). The test can be described thus: PfCDPK1 kinase inhibitors, biochemical, TCAMS library (AID 1159585; cut-off not given, nearly all actives have IC50 up to about 0.98 µM;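 further: inhibitors leave more ATP so luminescence rises with inhibition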). Conditions: recombinant PfCDPK1, Kinase-Glo ATP depletion luminescence.
The target in test [6] is Plasmodium falciparum protein kinase 6 (PK6, PF3D7_1337100) (UniProt Q8IDW1). The test can be described thus: PfPK6 kinase inhibitors, biochemical, TCAMS library (AID 1159586; call rule not given here). Conditions: recombinant PfPK6, Kinase-Glo ATP depletion luminescence.
Sequence of Plasmodium falciparum protein kinase 6 (PK6, PF3D7_1337100) (Q8IDW1 1-305): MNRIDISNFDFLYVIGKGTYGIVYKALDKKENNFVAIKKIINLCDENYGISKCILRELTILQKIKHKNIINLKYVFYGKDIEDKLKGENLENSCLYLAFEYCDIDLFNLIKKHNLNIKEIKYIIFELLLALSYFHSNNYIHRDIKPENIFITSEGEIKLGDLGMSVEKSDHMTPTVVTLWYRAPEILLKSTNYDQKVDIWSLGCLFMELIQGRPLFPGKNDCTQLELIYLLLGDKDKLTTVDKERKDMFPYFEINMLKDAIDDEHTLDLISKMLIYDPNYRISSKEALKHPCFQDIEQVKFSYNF
The target in test [7] is Protein kinase 7 (PK7), Plasmodium falciparum 3D7 (PF3D7_0213400) (UniProt Q7YTF7). The test can be described thus: inhibition of Plasmodium PK7 catalytic activity – biochemical, TCAMS antimalarial set, Kinase-Glo luminescence (AID 1159587; call rule not given here). Conditions: recombinant PfPK7, Kinase-Glo ATP depletion luminescence. (In Kinase-Glo more light means more ATP remaining.)
Sequence of Protein kinase 7 (PK7), Plasmodium falciparum 3D7 (PF3D7_0213400) (Q7YTF7 1-343): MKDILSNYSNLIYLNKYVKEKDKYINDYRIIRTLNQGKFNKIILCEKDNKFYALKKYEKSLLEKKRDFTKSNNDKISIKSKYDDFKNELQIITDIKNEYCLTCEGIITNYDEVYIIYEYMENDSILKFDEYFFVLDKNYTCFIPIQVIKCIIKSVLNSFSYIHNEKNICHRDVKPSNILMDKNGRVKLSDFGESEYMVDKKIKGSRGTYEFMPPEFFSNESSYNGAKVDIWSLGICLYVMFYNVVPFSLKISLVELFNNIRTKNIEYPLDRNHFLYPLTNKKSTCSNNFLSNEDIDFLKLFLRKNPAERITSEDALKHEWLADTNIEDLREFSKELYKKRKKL
In test [8] the target is Calcium-dependent protein kinase 4 (Plasmodium falciparum (isolate 3D7)) (UniProt Q8IBS5). The test can be described thus: PfCDPK4 kinase inhibitors, biochemical, TCAMS library (AID 1159588; cut-off not given, nearly all actives have IC50 up to about 0.91 µM). Conditions: recombinant PfCDPK4, Kinase-Glo ATP depletion luminescence.
Sequence of Calcium-dependent protein kinase 4 (Plasmodium falciparum (isolate 3D7)) (Q8IBS5 whole entry, looked up): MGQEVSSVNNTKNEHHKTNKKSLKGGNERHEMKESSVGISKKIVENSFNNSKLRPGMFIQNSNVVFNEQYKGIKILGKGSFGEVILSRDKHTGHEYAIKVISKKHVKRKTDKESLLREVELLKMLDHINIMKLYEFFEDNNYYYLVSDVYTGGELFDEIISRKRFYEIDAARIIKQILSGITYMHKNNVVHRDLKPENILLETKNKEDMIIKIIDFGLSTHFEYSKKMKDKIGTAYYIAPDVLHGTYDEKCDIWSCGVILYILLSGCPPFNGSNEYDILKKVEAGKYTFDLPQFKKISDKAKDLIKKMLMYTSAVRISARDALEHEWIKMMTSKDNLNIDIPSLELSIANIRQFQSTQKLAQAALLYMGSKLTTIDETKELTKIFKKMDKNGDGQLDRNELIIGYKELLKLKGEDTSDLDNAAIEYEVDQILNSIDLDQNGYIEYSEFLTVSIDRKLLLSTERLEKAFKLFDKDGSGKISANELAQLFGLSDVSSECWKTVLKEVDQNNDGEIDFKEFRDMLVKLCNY
Test [9] can be described thus: growth inhibition, single agents and combos, LFS_MB_1R, cell-based, cisplatin or BGB combos, synergistic combos for chromothripsis tumors (AID 1671452).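 Further: cells exposed for 96 hours before readout.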 Conditions: LFS_MB_1R medulloblastoma cells, stronger effect = higher value.
Test [10] in a line: growth inhibition, single agents and combos, CRL2098, cell-based, BGB or cisplatin IC20 combos, synergistic combos for chromothripsis tumors (AID 1671454).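 Further: cells exposed for 96 h before readout; 0% = vehicle DMSO and 100% = killing by high DMSO.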 Conditions: CRL2098 osteosarcoma cells, drug combinations, stronger effect = higher value.
The nature of test [11]: growth inhibition, single agents and combos, HD-MB03, cell-based, BGB or cisplatin IC20 combos, synergistic combos for chromothripsis tumors (AID 1671455; in the data active means inhibition above about 83%;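 further: 0% = vehicle DMSO and 100% = high DMSO as cytotoxic control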). Conditions: HD-MB03 medulloblastoma cells, stronger effect = higher value.
Test [12] in a line: growth inhibition, single agents and combos, UWB1.289, cell-based, BGB or cisplatin combos, synergistic combos for chromothripsis tumors (AID 1671456).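 Further: cells exposed to compound for four days; 0% = vehicle DMSO and 100% = killing by high DMSO.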 As to conditions: UWB1.289 ovarian carcinoma cells, stronger effect = higher value.
The nature of test [13]: growth inhibition, single agents and combos, LFS_MB_2R, cell-based, cisplatin combos, synergistic combos for chromothripsis tumors (AID 1671457).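 Further: cells exposed to compound for four days before readout.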 As to conditions: LFS_MB_2R medulloblastoma cells, stronger effect = higher value.
Test [14] in a line: growth inhibition, MDA-MB-436, cell-based, BGB or cisplatin combos, synergistic combos for chromothripsis tumors (AID 1671458; call rule not given here;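 further: cells exposed for 96 hours; 0% = vehicle DMSO and 100% = killing by high DMSO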). As to conditions: MDA-MB-436 breast carcinoma growth inhibition, drug combinations, stronger effect = higher value.
Test [15] in a line: UWB1.289_BRCA1 ovarian cancer growth, cell-based, BGB or cisplatin combinations (AID 1671459). As to conditions: UWB1.289 BRCA1 ovarian carcinoma, drug combinations, stronger effect = higher value.
Test [16] in a line: drug combination toxicity in non-malignant astrocytes – cell-based, BGB or cisplatin IC20 combos, cytotoxicity control for chromothriptic childhood tumor combination screen (AID 1671460).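 Further: cells exposed to compounds for 96 hours before viability readout; 0% = vehicle and 100% = killing control.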 Conditions: Human astrocytes, viability inhibition, drug combinations, at 0.5 µM, stronger effect = higher value.
Test [17] is described as follows: BT084 cell growth, single and combined drugs, ICGC_MB145, cisplatin and BGB IC40 combos (AID 1671461).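 Further: cells exposed to drugs for 96 hours; 0% = vehicle DMSO and 100% = high DMSO full killing control.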 As to conditions: BT084 medulloblastoma cells, drug combinations, stronger effect = higher value.
Test [18] can be described thus: RCMB18 cell growth, single agent and combined, cisplatin and BGB IC40 combos (AID 1671462).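 Further: cells exposed to compound for four days.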 Conditions: RCMB18 medulloblastoma cells, stronger effect = higher value.
The nature of test [19]: CRL1545 cell growth, single agent and combined, cisplatin and BGB IC20 combos (AID 1671464).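 Further: cells exposed to compound for 96 hours before readout; 0% = vehicle DMSO and 100% = high DMSO killing control.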 Conditions: CRL1545 osteosarcoma cells, stronger effect = higher value.
A short description of test [20]: viability loss in pontine glioma line – cell-based, SU-DIPG-IV, MIPE4.0, CellTiter-Glo, qHTS, dose response (AID 1347063; cut-off not given, nearly all actives have AC50 up to about 30 µM;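 further: compound exposure lasted 48 hours before the viability readout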). As to conditions: CellTiter-Glo ATP luminescence. On the technique in general: In ATP-based viability assays light output follows the ATP content of the culture.
[21] abbreviates: measured here: combination with cisplatin, at 0.5 µM.
[22] abbreviates: measured here: combination with cisplatin, at 5 µM.

Several values for one entry are separate records, joined by “and”; a condition that tells them apart may be missing. Equal values may be shown once. Inconclusive results are not listed. For some of these results: Results with a measured potency or affinity are listed apart. Activity calls are given as the source filed them. Unless noted, no stated cut-off is given here; in the data, active means inhibition above about 80%; inactive means the rest.

Sequence of Calcium-dependent protein kinase 1 (Plasmodium falciparum (isolate 3D7)) (P62344 whole entry, looked up): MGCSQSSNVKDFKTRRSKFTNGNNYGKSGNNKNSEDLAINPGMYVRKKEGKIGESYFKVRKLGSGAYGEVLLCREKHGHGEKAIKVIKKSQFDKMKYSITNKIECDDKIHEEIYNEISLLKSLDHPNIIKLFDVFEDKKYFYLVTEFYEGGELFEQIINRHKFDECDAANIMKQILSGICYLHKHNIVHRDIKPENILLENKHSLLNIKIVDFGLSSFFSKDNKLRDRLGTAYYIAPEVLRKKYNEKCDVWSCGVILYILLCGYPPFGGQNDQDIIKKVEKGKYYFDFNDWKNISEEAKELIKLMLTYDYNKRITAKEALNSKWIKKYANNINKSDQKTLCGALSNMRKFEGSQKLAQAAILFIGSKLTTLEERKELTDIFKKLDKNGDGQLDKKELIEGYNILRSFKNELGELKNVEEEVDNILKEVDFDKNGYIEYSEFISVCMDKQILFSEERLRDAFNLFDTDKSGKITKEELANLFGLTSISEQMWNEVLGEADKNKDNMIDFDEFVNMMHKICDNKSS
Sequence of L-lactate dehydrogenase (Plasmodium falciparum (isolate CDC / Honduras)) (Q27743 whole entry, looked up): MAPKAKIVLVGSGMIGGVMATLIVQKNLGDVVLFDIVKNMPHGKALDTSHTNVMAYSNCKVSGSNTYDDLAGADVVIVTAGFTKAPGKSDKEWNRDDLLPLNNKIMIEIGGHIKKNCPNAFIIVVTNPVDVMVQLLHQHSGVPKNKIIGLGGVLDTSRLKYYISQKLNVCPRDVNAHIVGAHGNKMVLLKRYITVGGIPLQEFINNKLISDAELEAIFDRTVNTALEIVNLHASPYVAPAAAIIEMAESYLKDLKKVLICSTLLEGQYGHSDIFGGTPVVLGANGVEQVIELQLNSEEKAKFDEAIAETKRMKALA

In the case of `O=S(=O)(c1cccc2cnccc12)N1CCCNCC1`, the fold fluorescence in test [1] is 2.56 [at 137.3 µM] (active).

With `COc1ccc(C[C@H](N)C(=O)N[C@H]2[C@@H](O)[C@H](n3cnc4c(N(C)C)ncnc43)O[C@@H]2CO)cc1`, the inhibition in test [2] was 98% (active); in [3] it was 5% (inactive). The growth inhibition in [4] is 100% (active). In addition, the outcome in test [5], in test [6], in test [7] and in test [8] was inactive.

Turning to `O=c1ccc2ccc(O)c(O)c2o1`, the inhibition was 4% (inactive) in [2] and 0% (inactive) in [3]. The growth inhibition in test [4] was 85% (active). The result in [5], in test [6], in test [7] and in [8] was inactive.

Turning to `CC1=C(/C=C/C(C)=C/C=C/C(C)=C\C(=O)O)C(C)(C)CCC1`, the fold fluorescence in test [1] was 5.81 (inactive).

Consider `CN(C)c1nc(N(C)C)nc(N(C)C)n1`, for which the inhibition in test [9] (at 0.5 µM) was -12.2% (inactive) and -12.7% (inactive); in test [9] (measured here: combination with BGB IC40, at 0.05 µM), -30.7% and -16.9%; in [9] (setting [21]) it was -26.8% and 10.6%; in test [9] (setting [22]), 4.67% and 9.66%; in [10] (at 0.5 µM) it was -49.5% (inactive) and -47.8% (inactive); in test [10] (measured here: combination with BGB at IC20, at 0.5 µM), -51.4% and 13.2%. For the same molecule, the inhibition was -47.8% and -102% in [10] (measured here: combination with cisplatin at IC20, at 0.5 µM); 1.44% (inactive) and -2.84% (inactive) in [11] (at 0.5 µM); -7.11% and -19.4% in test [11] (measured here: combo with BGB at IC20, at 0.5 µM); 0.726% and 22% in test [11] (measured here: combo with cisplatin at IC20, at 0.5 µM); -1.03% (inactive) and 0.53% (inactive) in [12] (at 0.5 µM); -18.8% and -9.83% in [12] (measured here: inhibition with BGB combination, at 0.05 µM). The inhibition in [12] (measured here: inhibition with cisplatin combination, at 0.05 µM) is -9.85% and -22.8%; in [13] (at 0.5 µM), -22.5% (inactive) and -23.2% (inactive); in [13] (setting [21]), -24.3% and -25.9%; in test [13] (setting [22]) it was -28.5% and -13.6%; in test [14] (at 0.5 µM), -22.6% (inactive) and -14.7% (inactive); in [14] (measured here: BGB combination, at 0.5 µM), -20.2% and -14.3%. For the same molecule, the inhibition in test [14] (measured here: BGB combination, at 5 µM) is -29.4% and -4.55%; in test [14] (measured here: cisplatin combination, at 0.5 µM) it was -45.1% and -27.9%; in test [14] (measured here: cisplatin combination, at 5 µM), -26.8% and -16.1%; in test [15] (BGB combination, concentration series, at 5 µM), 3.42% and 17.2%; in test [15] (at 0.5 µM), -3.79% (inactive) and -4% (inactive); in [15] (cisplatin combination, concentration series, at 5 µM), 4.29% and 15.7%. Moreover, the inhibition in test [16] is 2.24% (inactive) and 16.1% (inactive); in test [16] (measured here: combo with BGB IC20) it was 5.31% and 10%; in test [16] (measured here: combo with cisplatin IC20) it was -12.9% and 15.6%; in [17] (at 0.5 µM), -16.2% (inactive) and -0.543% (inactive); in test [17] (cisplatin combination, at 0.5 µM), -6.73% and -17%; in test [17] (cisplatin combination, at 5 µM) it was -56% and -11.7%. In addition, the inhibition is -15.3% and -38.9% in test [17] (measured here: BGB IC40 combination 0.05 uM, at 0.05 µM); -26.9% and -18.4% in test [17] (single agent, at 5 µM); -17.5% (inactive) and -22.8% (inactive) in test [18] (at 0.5 µM); 8.02% and 8.44% in test [18] (cisplatin combo, at 5 µM); -20.9% and -5.23% in [18] (measured here: BGB IC40 combination, at 0.05 µM); -20.5% and -16.6% in test [18] (setting [21]). Further, the inhibition in test [18] (single agent, at 5 µM) was -16.6% and -17.8%; in test [19] (at 0.5 µM) it was -6.92% (inactive) and -37.6% (inactive); in test [19] (measured here: with BGB IC20 combination, at 0.5 µM), -15.7% and -14.1%; in [19] (measured here: with cisplatin IC20 combination, at 0.5 µM) it was -2.53% and -51.8%; in [19] (single agent, at 0.05 µM) it was -4.42% and -41.6%; in test [19] (single agent, at 5 µM) it was 18.4% and -24.6%.

In the case of `COc1ccc2c3c1O[C@H]1C[C@@H](O)C=C[C@@]31CCN(C)C2`, the result in test [20] was inactive.

`Cc1ccc(N(CC2=NCCN2)c2cccc(O)c2)cc1`: in test [1], the fold fluorescence was 4.52 [at 177.7 µM] (inactive).

For `C[C@H](CCC(=O)O)[C@H]1CC[C@H]2[C@@H]3[C@@H](O)C[C@@H]4C[C@H](O)CC[C@]4(C)[C@H]3CC[C@]12C`, the call in test [20] was inactive.

Consider `C[C@]12CC[C@@H]3c4ccc(O)cc4CC[C@H]3[C@@H]1CC[C@@H]2O`, for which the fold fluorescence in test [1] was 5.13 [at 183.6 µM] (inactive).

For the molecule `CC(=O)O[C@]1(C(C)=O)CC[C@H]2[C@@H]3C[C@H](C)C4=CC(=O)CC[C@]4(C)[C@H]3CC[C@@]21C`, the result in test [20] was inactive.

For `C=CC1=C(C(=O)O)N2C(=O)[C@@H](NC(=O)/C(=N\O)c3csc(N)n3)[C@H]2SC1` (stereo in doubt), the result in test [20] was inactive.

With `CC(C)[N+]1(C)C2CCC1CC(OC(=O)C(CO)c1ccccc1)C2` (configuration not stated), the outcome in test [20] was inactive.

As to `CC/C(=C(\c1ccccc1)c1ccc(OCCN(C)C)cc1)c1ccccc1`, the AC50 in test [20] was 26.4 µM (active). Further, the fold fluorescence in test [1] is 8.26 [at 134.6 µM] (inactive).
